Test [1] is described as follows: Viability qHTS for spleen associated tyrosine kinase inhibitor (SYKi) naive MV4-11 cells (AID 1963823). Further: nearly all actives have a fitted effect of over 40% in size. Particulars: MV4-11 AML viability, CellTiter-Glo luminescence, 72 h; series mostly up to 45 µM. Put shortly:
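qHTS, SYK inhibitor-naive MV4-11; 500 cells/well; 72 hr compound exposure, 37 C; CellTiter-Glo added, 10 min RT; luminescence read.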

A short description of test [2]: Viability qHTS for spleen associated tyrosine kinase inhibitor (SYKi) drug resistant MV4-11 cells (AID 1963824). Further: nearly all actives have a fitted effect of over 35% in size. Particulars: SYKi-resistant MV4-11 viability, CellTiter-Glo, 72 h; series mostly up to 45 µM. Put shortly:
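SYK inhibitor-resistant MV4-11 AML cells, 500 per well, added to predispensed compounds and incubated 72 hr at 37 C, 5% CO2. Viability measured by CellTiter-Glo luminescence after 10 min at room temperature.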
In general terms: Quantitative high-throughput screening tests each substance at several concentrations.

Results filed as inconclusive are left out. A number with no mark means an inactive call. The source made the active and inactive calls. The call rests on the fitted dose curve; in most records, active means well fitted cell-killing curve with a large enough effect; inconclusive means small, poorly fitted or top-dose-only effect, or effect the other way; inactive means no such curve, though single readings can be large or run the other way.
Potency means the concentration at half of the fitted maximal effect.

Turning to `C=CC1(C)CC(OC(=O)C(=C)C(O)COC(C)=O)C(C(=C)C(=O)OC)C(O)C1C(=C)CO` (configuration not stated), the Potency was 8.93 µM (active) in test [1] and 10 µM (active) in test [2].
On the same counts, the results for `Cc1ccc(S(=O)(=O)c2ccc([N+](=O)[O-])o2)cc1` are 0.461 µM (active) and 0.411 µM (active).
On the same counts, the results for `C[C@@H]1C(=O)O[C@H]2[C@H](O)C34[C@H]5C[C@@H](C(C)(C)C)C36[C@@H](OC(=O)[C@@H]6O)O[C@@]4(C(=O)O5)[C@@]12O` (some centres not stated) are “inactive” and “inactive”.
For the compound `COC(=O)C1=CO[C@@H](O[C@@H]2O[C@H](CO)[C@@H](O)[C@H](O)[C@H]2O)[C@@H]2C(CO)=CC[C@H]12`, the Potency result in test [1] and in test [2] was “inactive” throughout.
On to `CC(=O)OC[C@]12[C@H](OC(C)=O)C(=O)[C@@H]3[C@@H](O)[C@@]14O[C@@]3(C)COC(=O)c1cccnc1[C@@H](C)[C@H](C)C(=O)O[C@@H]([C@H](O)[C@@H]2OC(C)=O)[C@]4(C)O`, for which the Potency is 1.72 µM (active) in test [1] and 3.43 µM (active) in test [2].
Take `C=CC1(C)CC(OC(=O)/C(C)=C\COC(C)=O)C(C(=C)C(=O)O)C(O)C1C(=C)CO` (configuration not stated): the Potency entry in test [1] and in test [2] was “inactive” throughout.
On to `C/C=C(\C)C(=O)OC[C@H]1O[C@@H](O[C@H]2[C@@H](O[C@H]3O[C@H](COC(=O)/C(C)=C/C)[C@@H](O)[C@H](O)[C@H]3O[C@@H]3O[C@H](COC(=O)/C(C)=C/C)[C@@H](O)[C@H](OC(=O)/C(C)=C/C)[C@H]3O)O[C@H](COC(=O)/C(C)=C/C)[C@@H](O)[C@@H]2O)[C@H](O)[C@@H](O)[C@@H]1O`, for which the viability (% of control) in test [1] is 68.7% [at 9.25 µM]. Also, the viability, % of control in test [2] was 65.9% [at 9.25 µM].
For the compound `CC(C)=CCC[C@](C)(O[C@@H]1O[C@H](CO[C@@H]2O[C@@H](CO)[C@H](O)[C@H]2O)[C@@H](O)[C@H](O)[C@H]1O)[C@H]1CC[C@]2(C)[C@@H]1[C@H](O)C[C@@H]1[C@@]3(C)CC[C@H](O[C@@H]4O[C@H](CO)[C@@H](O)[C@H](O)[C@H]4O[C@@H]4O[C@H](CO)[C@@H](O)[C@H](O)[C@H]4O)C(C)(C)[C@@H]3CC[C@]12C`, the Potency entry in test [1] and in test [2] was “inactive” throughout.
For the compound `COc1ccc(/C=C/C(=O)O[C@@H]2[C@@H](OC(C)=O)[C@@H](OC(C)=O)[C@H](O[C@H]3[C@@H]4C=CO[C@@H](O[C@@H]5O[C@H](CO)[C@@H](O)[C@H](O)[C@H]5O)[C@@H]4[C@@]4(CO)O[C@@H]34)O[C@H]2C)cc1`, the Potency result in test [1] and in test [2] was “inactive” in each case.
As to `C=C(C)[C@@H]1CC[C@]2(C(=O)O)CC[C@]3(C)C(CCC4[C@]5(C)C(CC[C@]43C)C(C)(C)[C@@H](O)[C@@H]5C(=O)O)C12` (some centres not stated), the Potency entry in test [1] and in test [2] was “inactive” each time.
With `Cc1cc(-c2nncc3c(C(C)(C)C)c(OCc4ncnn4C)nn23)no1`, the Potency entry in test [1] and in test [2] was “inactive” throughout.
Regarding `O=C1OCc2cc3cccc(O[C@@H]4O[C@H](CO)[C@@H](O)[C@H](O)[C@H]4O)c3c(O)c21`, the Potency entry in test [1] and in test [2] was “inactive” throughout.
As to `C=C1C(=O)O[C@@H]2/C=C(\CO)CC/C=C(\CO)[C@H](OC(C)=O)C(OC(=O)C(C)CC)C12` (some centres not stated), the Potency in test [1] was 5.02 µM (active); in test [2], 2.24 µM (active).
The like results for `CC(C/C=C/C(C)(C)O)C1CCC(C)(O)C(O)C1` (configuration not stated) were, in that order, “inactive” and “inactive”.
The like results for `COc1cc2c(cc1NS(=O)(=O)c1ccc(Br)cc1C)n(C)c(=O)n2C` were, in that order, 2.31 µM (active) and 2.31 µM (active).
The like results for `N#Cc1ccc(-c2ccc(S(=O)(=O)Nc3cccc(N)n3)cc2)cc1` were, in that order, 8.2 µM (active) and 7.31 µM (active).
Regarding `CCC[C@@H](NC(=O)N1C(=O)C(CC)(CC)[C@@H]1Oc1ccc(C(=O)N2CCN(C)CC2)cc1)c1ccc2c(c1)OCO2`, the Potency in test [1] is 18.4 µM (active); in test [2], 20.6 µM (active).
On the same counts, the results for `CC(=O)C1(C)CCC2C3C=C(C)C4=CC(=O)CCC4(C)C3CCC21C` (configuration not stated) are 5.8 µM (active) and 7.31 µM (active).
The like results for `CC1CCC/C=C/C(=O)c2c(O)cc(O)cc2CC(=O)O1` (configuration not stated) were, in that order, 3.66 µM (active) and 2.06 µM (active).
On the same counts, the results for `Cc1nc(CN(C)c2ncnc3ccc(-c4ccc5c(c4)OCO5)cc23)cs1` are 3.26 µM (active) and 5.8 µM (active).
In the case of `C=C1C[C@]23C[C@@]1(O)CC[C@H]2[C@@]12C=C[C@H](O)[C@@](C)(C(=O)O1)[C@H]2[C@@H]3C(=O)O`, the Potency entry in test [1] and in test [2] was “inactive” each time.
As to `COC1=CC(=O)C[C@@H](C)[C@]12Oc1cc(OC)cc(OC)c1C2=O`, the Potency result in test [1] and in test [2] was “inactive” in each case.
Regarding `CC(C)C1(O)C=C2C(=O)CC3C(C)(C(=O)O)CCCC3(C)C2CC1` (configuration not stated), the Potency entry in test [1] and in test [2] was “inactive” in each case.
For the compound `CC(=O)N[C@@H](Cc1c[nH]c2ccccc12)C(=O)N[C@@H](CCC(=O)O)C(=O)N[C@@H](Cc1cnc[nH]1)C(=O)N[C@@H](CC(=O)O)C(=O)Nc1ccc2c(C(F)(F)F)cc(=O)oc2c1`, the Potency entry in test [1] and in test [2] was “inactive” each time.
With `COC(=O)[C@@H](O)[C@H]1[C@@]2(C)CC3(O)[C@@H](C(=O)[C@H]2O)[C@]24O[C@]25CC(=O)O[C@@H](c2ccoc2)[C@]5(C)CCC4[C@]13C` (some centres not stated), the Potency entry in test [1] and in test [2] was “inactive” each time.
With `C[C@@H]1O[C@@H](O[C@H]2[C@H](O)[C@@H](O)[C@H](OC(=O)[C@]34CCC(C)(C)C[C@H]3C3=CCC5[C@@]6(C)CC[C@H](O[C@@H]7O[C@H](C(=O)O)[C@@H](O)[C@H](O)[C@H]7O)C(C)(C)C6CC[C@@]5(C)[C@]3(C)CC4)O[C@@H]2CO)[C@H](O)[C@H](O)[C@H]1O` (some centres not stated), the viability (% of control) in test [1] was 72.1% [at 9.25 µM]. Moreover, the viability, % of control in test [2] was 75.6% [at 9.25 µM].

Values taken from PubChem BioAssay (NCATS).
